# Measurements: the supplement of paper PMC4466140
# B1: unnamed (peptide)
# chain: KNRKNLPTIPIRLSG
# Molecular target: AgAbp1
# Assay: SPOT peptide array binding signal intensity (averaged, normalized) (arbitrary units (background-subtracted, floor 0; scale differs between SH3 domains)); higher = stronger binding of the SH3 domain to the peptide
# Outline: (§1)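 Cellulose membranes carried synthetic 15-mer peptides with cysteines swapped for serines. These were incubated overnight at 4°C with 10 μg/ml of GST-fused SH3 domains from four yeast species in TBS-based blocking buffer. Binding signal, detected with anti-GST antibody and quantified in Genespotter, is the normalized, background-subtracted spot intensity averaged over replicates, in arbitrary units specific to each domain.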
row,Binder,SPOT peptide array binding signal intensity
1,B1,4080

# Molecular target: AgBbc1
# Assay: as above
# Outline: as §1
row,Binder,SPOT peptide array binding signal intensity
1,B1,456

# Molecular target: AgBem1-D1
# Assay: as above
# Outline: as §1
row,Binder,SPOT peptide array binding signal intensity
1,B1,144

# Molecular target: AgBzz1-D1
# Assay: as above
# Outline: as §1
row,Binder,SPOT peptide array binding signal intensity
1,B1,104

# Molecular target: AgBzz1-D2
# Assay: as above
# Outline: as §1
row,Binder,SPOT peptide array binding signal intensity
1,B1,35

# Molecular target: AgCyk3
# Assay: as above
# Outline: as §1
row,Binder,SPOT peptide array binding signal intensity
1,B1,1

# Molecular target: AgFus1
# Assay: as above
# Outline: as §1
row,Binder,SPOT peptide array binding signal intensity
1,B1,63

# Molecular target: AgHof1
# Assay: as above
# Outline: as §1
row,Binder,SPOT peptide array binding signal intensity
1,B1,240

# Molecular target: AgHse1
# Assay: as above
# Outline: as §1
row,Binder,SPOT peptide array binding signal intensity
1,B1,206

# Molecular target: AgLsb1
# Assay: as above
# Outline: as §1
row,Binder,SPOT peptide array binding signal intensity
1,B1,318

# Molecular target: AgLsb4
# Assay: as above
# Outline: as §1
row,Binder,SPOT peptide array binding signal intensity
1,B1,108

# Molecular target: AgMyo5
# Assay: as above
# Outline: as §1
row,Binder,SPOT peptide array binding signal intensity
1,B1,≤ 0

# Molecular target: AgNbp2
# Assay: as above
# Outline: as §1
row,Binder,SPOT peptide array binding signal intensity
1,B1,1360

# Molecular target: AgRvs167
# Assay: as above
# Outline: as §1
row,Binder,SPOT peptide array binding signal intensity
1,B1,5.83

# Molecular target: AgSho1
# Assay: as above
# Outline: as §1
row,Binder,SPOT peptide array binding signal intensity
1,B1,4630

# Molecular target: AgSla1-D1-D2
# Assay: as above
# Outline: as §1
row,Binder,SPOT peptide array binding signal intensity
1,B1,402

# Molecular target: AgSla1-D3
# Assay: as above
# Outline: as §1
row,Binder,SPOT peptide array binding signal intensity
1,B1,7

# Molecular target: CaAbp1-D1
# Assay: as above
# Outline: as §1
row,Binder,SPOT peptide array binding signal intensity
1,B1,1420

# Molecular target: CaAbp1-D2
# Assay: as above
# Outline: as §1
row,Binder,SPOT peptide array binding signal intensity
1,B1,3510

# Molecular target: CaBbc1
# Assay: as above
# Outline: as §1
row,Binder,SPOT peptide array binding signal intensity
1,B1,1560

# Molecular target: CaBem1-D1
# Assay: as above
# Outline: as §1
row,Binder,SPOT peptide array binding signal intensity
1,B1,22

# Molecular target: CaBzz1-D1
# Assay: as above
# Outline: as §1
row,Binder,SPOT peptide array binding signal intensity
1,B1,221

# Molecular target: CaBzz1-D2
# Assay: as above
# Outline: as §1
row,Binder,SPOT peptide array binding signal intensity
1,B1,67.2

# Molecular target: CaCyk3
# Assay: as above
# Outline: as §1
row,Binder,SPOT peptide array binding signal intensity
1,B1,8

# Molecular target: CaFus1
# Assay: as above
# Outline: as §1
row,Binder,SPOT peptide array binding signal intensity
1,B1,382

# Molecular target: CaHof1
# Assay: as above
# Outline: as §1
row,Binder,SPOT peptide array binding signal intensity
1,B1,0.25

# Molecular target: CaHse1
# Assay: as above
# Outline: as §1
row,Binder,SPOT peptide array binding signal intensity
1,B1,28.2

# Molecular target: CaLsb1
# Assay: as above
# Outline: as §1
row,Binder,SPOT peptide array binding signal intensity
1,B1,0.5

# Molecular target: CaLsb4
# Assay: as above
# Outline: as §1
row,Binder,SPOT peptide array binding signal intensity
1,B1,1340

# Molecular target: CaMyo5
# Assay: as above
# Outline: as §1
row,Binder,SPOT peptide array binding signal intensity
1,B1,≤ 0

# Molecular target: CaNbp2
# Assay: as above
# Outline: as §1
row,Binder,SPOT peptide array binding signal intensity
1,B1,398

# Molecular target: CaRvs167
# Assay: as above
# Outline: as §1
row,Binder,SPOT peptide array binding signal intensity
1,B1,283

# Molecular target: CaRvs167-3
# Assay: as above
# Outline: as §1
row,Binder,SPOT peptide array binding signal intensity
1,B1,23.8

# Molecular target: CaSho1
# Assay: as above
# Outline: as §1
row,Binder,SPOT peptide array binding signal intensity
1,B1,1100

# Molecular target: CaSla1-D1-D2
# Assay: as above
# Outline: as §1
row,Binder,SPOT peptide array binding signal intensity
1,B1,672

# Molecular target: CaSla1-D3
# Assay: as above
# Outline: as §1
row,Binder,SPOT peptide array binding signal intensity
1,B1,≤ 0

# Molecular target: ScAbp1
# Assay: as above
# Outline: as §1
row,Binder,SPOT peptide array binding signal intensity
1,B1,634

# Molecular target: ScBbc1
# Assay: as above
# Outline: as §1
row,Binder,SPOT peptide array binding signal intensity
1,B1,46.8

# Molecular target: ScBem1-D1
# Assay: as above
# Outline: as §1
row,Binder,SPOT peptide array binding signal intensity
1,B1,19

# Molecular target: ScBzz1-D1
# Assay: as above
# Outline: as §1
row,Binder,SPOT peptide array binding signal intensity
1,B1,35.5

# Molecular target: ScBzz1-D2
# Assay: as above
# Outline: as §1
row,Binder,SPOT peptide array binding signal intensity
1,B1,7

# Molecular target: ScCyk3
# Assay: as above
# Outline: as §1
row,Binder,SPOT peptide array binding signal intensity
1,B1,17

# Molecular target: ScFus1
# Assay: as above
# Outline: as §1
row,Binder,SPOT peptide array binding signal intensity
1,B1,63

# Molecular target: ScHof1
# Assay: as above
# Outline: as §1
row,Binder,SPOT peptide array binding signal intensity
1,B1,3

# Molecular target: ScHse1
# Assay: as above
# Outline: as §1
row,Binder,SPOT peptide array binding signal intensity
1,B1,582

# Molecular target: ScLsb1
# Assay: as above
# Outline: as §1
row,Binder,SPOT peptide array binding signal intensity
1,B1,462

# Molecular target: ScLsb2
# Assay: as above
# Outline: as §1
row,Binder,SPOT peptide array binding signal intensity
1,B1,824

# Molecular target: ScLsb3
# Assay: as above
# Outline: as §1
row,Binder,SPOT peptide array binding signal intensity
1,B1,2010

# Molecular target: ScLsb4
# Assay: as above
# Outline: as §1
row,Binder,SPOT peptide array binding signal intensity
1,B1,80

# Molecular target: ScMyo3
# Assay: as above
# Outline: as §1
row,Binder,SPOT peptide array binding signal intensity
1,B1,4.5

# Molecular target: ScMyo5
# Assay: as above
# Outline: as §1
row,Binder,SPOT peptide array binding signal intensity
1,B1,1

# Molecular target: ScNbp2
# Assay: as above
# Outline: as §1
row,Binder,SPOT peptide array binding signal intensity
1,B1,1180

# Molecular target: ScPex13
# Assay: as above
# Outline: as §1
row,Binder,SPOT peptide array binding signal intensity
1,B1,148

# Molecular target: ScRvs167
# Assay: as above
# Outline: as §1
row,Binder,SPOT peptide array binding signal intensity
1,B1,774

# Molecular target: ScSho1
# Assay: as above
# Outline: as §1
row,Binder,SPOT peptide array binding signal intensity
1,B1,5890

# Molecular target: ScSla1-D1-D2
# Assay: as above
# Outline: as §1
row,Binder,SPOT peptide array binding signal intensity
1,B1,2930

# Molecular target: ScSla1-D3
# Assay: as above
# Outline: as §1
row,Binder,SPOT peptide array binding signal intensity
1,B1,27.8

# Molecular target: SpAbp1-D1
# Assay: as above
# Outline: as §1
row,Binder,SPOT peptide array binding signal intensity
1,B1,1210

# Molecular target: SpBbc1
# Assay: as above
# Outline: as §1
row,Binder,SPOT peptide array binding signal intensity
1,B1,5.5

# Molecular target: SpBzz1-D1
# Assay: as above
# Outline: as §1
row,Binder,SPOT peptide array binding signal intensity
1,B1,512

# Molecular target: SpBzz1-D2
# Assay: as above
# Outline: as §1
row,Binder,SPOT peptide array binding signal intensity
1,B1,1.5

# Molecular target: SpCyk3
# Assay: as above
# Outline: as §1
row,Binder,SPOT peptide array binding signal intensity
1,B1,23.5

# Molecular target: SpHof1
# Assay: as above
# Outline: as §1
row,Binder,SPOT peptide array binding signal intensity
1,B1,1400

# Molecular target: SpHof1-2
# Assay: as above
# Outline: as §1
row,Binder,SPOT peptide array binding signal intensity
1,B1,2230

# Molecular target: SpHof1-3
# Assay: as above
# Outline: as §1
row,Binder,SPOT peptide array binding signal intensity
1,B1,1490

# Molecular target: SpHse1
# Assay: as above
# Outline: as §1
row,Binder,SPOT peptide array binding signal intensity
1,B1,166

# Molecular target: SpLsb1
# Assay: as above
# Outline: as §1
row,Binder,SPOT peptide array binding signal intensity
1,B1,510

# Molecular target: SpLsb4
# Assay: as above
# Outline: as §1
row,Binder,SPOT peptide array binding signal intensity
1,B1,2330

# Molecular target: SpMyo1
# Assay: as above
# Outline: as §1
row,Binder,SPOT peptide array binding signal intensity
1,B1,25

# Molecular target: SpNbp2
# Assay: as above
# Outline: as §1
row,Binder,SPOT peptide array binding signal intensity
1,B1,336

# Molecular target: SpPex13
# Assay: as above
# Outline: as §1
row,Binder,SPOT peptide array binding signal intensity
1,B1,9.5

# Molecular target: SpRvs167
# Assay: as above
# Outline: as §1
row,Binder,SPOT peptide array binding signal intensity
1,B1,1010

# Molecular target: SpSla1-D1-D2
# Assay: as above
# Outline: as §1
row,Binder,SPOT peptide array binding signal intensity
1,B1,1490

# Molecular target: SpSla1-D3
# Assay: as above
# Outline: as §1
row,Binder,SPOT peptide array binding signal intensity
1,B1,6
